Assay outcomes: PubChem BioAssay, Sanford-Burnham Center for Chemical Genomics
Most compounds without a hit are left out; they make up all but 4% or so of the library.
TWEAK-Fn14 inh – inhibitors of TWEAK-Fn14 interaction signaling. TWEAK-stimulated Fn14 reporter cells, luciferase luminescence, 8 h. inhibition, % at 10 µM. 360,000 tested, 2% active. AID 1159606; in the data active means inhibition above about 50%
KKLEB cytotox – counter-screen for CF NF-kB inhibitors: cytotoxicity | KKLEB CF airway cells viability, ATPlite luminescence, overnight; hits give low values; cells stimulated with P. aeruginosa culture filtrate | activity change (cytotoxicity), % at 5 µM | 360,000 tested, 0.36% active;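 active means corrected activity change at or below -50% at 5 µM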
TROY NFkB inh – inhibitors of TROY-dependent NF-kB signaling | Q293 LMP1-TROYcd NF-kB luciferase reporter, 4 h | inhibition, % at 10 µM | 360,000 tested, 0.98% active | AID 1347056;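 active means compounds whose plate-normalised and pattern-corrected inhibition of the luciferase reporter signal at the single screening dose is 50% or more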
HIF-2a inh – inhibitors of HIF-2a; 360,000 tested, 0.72% active; 786-0 RCC cells HIF-2a reporter, luciferase luminescence, overnight; AID 624352; inhibition, % at 18.8 µM;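 active means inhibition of the luminescence signal of 40% or more relative to plate controls, in a single-dose primary screen at 18.75 µM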
Peg3 promoter – inhibitors of Peg3 promoter; 360,000 tested, 1.7% active; inhibition, % at 20 µM; HeLa PEG-Prom luciferase reporter, luminescence, overnight; AID 588405;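 active means inhibition of at least 50% at 20 µM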
CF NFkB block – cystic fibrosis NF-kB activation inhibition | KKLEB NF-kB-GFP reporter, PAF-induced, GFP fluorescence overnight | inhibition, % at 5 µM | 360,000 tested, 0.86% active | AID 588850;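 active means at least 50% inhibition at 5 µM, scaled per plate between neutral and stimulator controls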;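 further: PAF is a Pseudomonas aeruginosa culture filtrate used as stimulus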
Each line names hits and unclear results; the compound was inactive in the other large screens.

CC(=O)c1ccc(NC(=O)COC(=O)c2c3c(nc4ccccc24)/C(=C\c2cccs2)CCC3)cc1	TWEAK-Fn14 inh 56.8, Peg3 promoter 56.2
CN1CCN(c2ccc(NC(=O)c3sc4ccccc4c3Cl)cc2)CC1	TROY NFkB inh 60
COc1cccc(CNc2ccc(C)c(Cl)c2)c1	none
O=C(O)CN1C(=O)/C(=C\c2cn(-c3ccccc3)nc2-c2ccccc2)SC1=S	none
O=C(NCC1CCCO1)C1CCCN(S(=O)(=O)c2ccc(F)cc2)C1 (configuration not stated)	none
CC(C)(C)n1ncc2c(=O)n(CC(=O)OCc3ccccc3)cnc21	TWEAK-Fn14 inh 99.5, TROY NFkB inh 86.5
COc1cc(OC)c(-c2c3cc(O)c(=O)cc-3oc3cc(O)c(O)cc23)cc1OC	TWEAK-Fn14 inh 62.0
O=C(O)COc1ccccc1/C=N/n1c(C2CCCCC2)n[nH]c1=S	none
C=CCn1c(C)cc(C(=O)COC(=O)[C@@H](NC(=O)c2ccccc2Cl)C(C)C)c1C	TWEAK-Fn14 inh 54
CN(CC(=O)NCc1ccco1)S(=O)(=O)c1ccc2c(c1)c(=O)n(C)c(=O)n2C	none
COc1ccc(C(=O)/C=C/Sc2nc3ccccc3o2)cc1	TWEAK-Fn14 inh 61, Peg3 promoter 91, CF NFkB block 54
Cc1ccc(NC(=O)c2cc(N(C)C)ccc2[P+](=O)O)cc1	none
Cc1cc2cc(CN(CC3CCCO3)C(=S)Nc3ccccc3)c(=O)[nH]c2cc1C (configuration not stated)	none
CNc1nc(Oc2cccc(NC(C)=O)c2)c2sccc2n1	none
Cc1ccc(CNC(=O)c2cc3c(C)nc4ccccc4c3o2)cc1	TWEAK-Fn14 inh 61
CCCc1nc(SCc2cccnc2)c2c(=O)n(C)c(=O)n(C)c2n1	none
Cc1cccc(C(=O)NC(=S)Nc2ccc(S(=O)(=O)N3CCCCC3)cc2)c1	TWEAK-Fn14 inh 51
Cc1cccc(-c2nnc(NC(=O)c3ccc(Cl)cc3)o2)c1	TWEAK-Fn14 inh 62
COc1ccccc1CCC(=O)N(C)C1CCCN(Cc2ccccc2F)C1 (configuration not stated)	none
CCCNC(=O)c1cc2c(c(-c3cccc(-c4cc5ccccc5o4)c3)n1)[C@@H](CCO)N(C(=O)NC(C)C)C2	none (no result: KKLEB cytotox, Peg3 promoter, CF NFkB block)
c1ccc(CNc2nc(NCc3ccccc3)c3sccc3n2)cc1	TROY NFkB inh 58
O=C(Nc1nc2ccc(SC(F)F)cc2s1)c1ccc(NS(=O)(=O)c2ccc(F)c(F)c2)cc1	TWEAK-Fn14 inh 71, TROY NFkB inh 54
COC(=O)C1CCN(C(=O)CCCOc2ccccc2)CC1	TWEAK-Fn14 inh 51
CCc1sc(C(=O)NC)cc1Br	none
Cc1c(/C(O)=C2\C(=O)C(=O)N(CCCN(C)C)C2c2ccco2)cnn1-c1ccccc1 (configuration not stated)	TWEAK-Fn14 inh 80, TROY NFkB inh 80
CCCCN1/C(=C/c2ccc3ccccc3[n+]2CC)Sc2ccccc21	TWEAK-Fn14 inh 66.3
CCC1CCCCN1C(=O)COC(=O)c1cc(=O)[nH]c2ccccc12 (configuration not stated)	none
CCCCN1C(=O)C(CC(=O)NCc2cccc3ccccc23)CC(C(=O)N2CCCCCC2)=C1C (configuration not stated)	none (no result: KKLEB cytotox, Peg3 promoter, CF NFkB block)
Cc1ccc(-c2nc(-c3ccccc3)no2)c(Cl)c1	TWEAK-Fn14 inh 101, KKLEB cytotox -80, TROY NFkB inh 81, HIF-2a inh 61
Cc1ccc(-n2nc3c(N4CCC(C(=O)NCc5ccc(C)o5)CC4)nnc(C)c3c2C)cc1	none
Cc1nnc(N2C(=O)C(=O)/C(=C(/O)c3ccc4c(c3)CC(C)O4)C2c2ccccc2F)s1 (configuration not stated)	none
CCOc1ccc(-c2cc(C(=O)Nc3ccc4c(c3)OCCO4)c3ccccc3n2)cc1	none
COc1cc(CN2CCNC(=O)C2CC(=O)N2CCCCO2)cc(OC)c1 (configuration not stated)	none
O=C(Nc1nc2ccccc2s1)C1CCN(S(=O)(=O)c2cc([N+](=O)[O-])ccc2Cl)CC1	TWEAK-Fn14 inh 83.7
Cc1cccc2sc(NNC(=O)c3ccc(S(=O)(=O)N4CCCC(C)C4)cc3)nc12 (configuration not stated)	TWEAK-Fn14 inh 62.8, Peg3 promoter 68.0
C/C(=N\NC(=O)c1ccccc1NC(=O)c1ccc(Cl)cc1)c1ccncc1	Peg3 promoter 64
CCc1c(C)nc2c(-c3ccccc3)c(-c3ccccc3)[nH]n2c1=O	Peg3 promoter 53
COCC(=O)OCC(=O)N1N=C(c2ccc(Cl)cc2)CC1c1ccco1 (configuration not stated)	none
CC(=O)N1CCCc2cc(S(=O)(=O)N3CCCC(C(=O)Nc4ccc(C)cc4C)C3)ccc21 (configuration not stated)	none
COc1cc(C(=O)Nc2ccncc2)cc(OC)c1OC	none
O=C(c1ccccc1)c1cccc2ccccc12	none
Cc1ccc(CSc2nc3ccncc3[nH]2)cc1	KKLEB cytotox -70
Nc1nc(Sc2ccc([N+](=O)[O-])c3nonc23)c2[nH]cnc2n1	Peg3 promoter 67
COc1ccc2nc(C)cc(Nc3ccc(C)cc3)c2c1	none
CC(C)Oc1ccc(C(=O)Nc2nnc(SCC(=O)N3CCOCC3)s2)cc1	TWEAK-Fn14 inh 50, KKLEB cytotox -74, HIF-2a inh 48
CCCCCNC(=O)C(c1ccncc1)n1c(=O)c(-c2ccccc2)nc2ccccc21 (configuration not stated)	none (no result: TWEAK-Fn14 inh, KKLEB cytotox, TROY NFkB inh, Peg3 promoter, CF NFkB block)
CCOC(=O)C1=C(C)NC(=O)CC1c1cc2c(cc1Br)OCO2 (configuration not stated)	TWEAK-Fn14 inh 100 (no result: TROY NFkB inh)
COC(=O)CS(=O)(=O)c1nnc([C@H](Cc2ccccc2)NC(=O)OC(C)(C)C)o1	HIF-2a inh 45, Peg3 promoter 104, CF NFkB block 66
CCOC(=O)c1c(NC(=O)COc2ccccc2OCC)sc2c1CC(C)(C)NC2(C)C	Peg3 promoter 107
CCN(CC)S(=O)(=O)c1cc(NC(=O)CSc2nnc(N)s2)ccc1C	none
Cc1cccc(NC(=S)N/N=C/c2ccc(Cl)c([N+](=O)[O-])c2)c1	Peg3 promoter 62
O=C(O)c1ccc(N/N=C/C=C/c2ccccc2)cc1	TWEAK-Fn14 inh 63.1
O=C(O)Cn1nnc(COc2ccccc2)n1	none
CCOc1cccc2cc(C(=O)NCCC3=CCCCC3)c(=O)oc12	none
CN1CCN(c2ccc(NC(=O)c3cc4ccccc4o3)cc2)CC1	none
CCOC(=O)c1sc2nc3c(cc2c1N)COC(C(C)C)C3 (configuration not stated)	TWEAK-Fn14 inh 85.4, TROY NFkB inh 65.8
OC(CNCCC1C=Nc2ccccc21)Cn1c2ccc(Cl)cc2c2cc(Cl)ccc21 (configuration not stated)	TWEAK-Fn14 inh 73.9, Peg3 promoter 102.3
CCOC(=O)c1sc2ncn(C(C)C(=O)OCC)c(=O)c2c1C (configuration not stated)	none
Cc1ccc(-c2nc3ccccc3[nH]2)cc1NC(=O)c1ccc2c(c1)OCO2	none
Cc1ccc(NC(=O)c2csc(-c3ccccc3)c2C)cc1	TWEAK-Fn14 inh 81, KKLEB cytotox -54, TROY NFkB inh 74
Cc1cc(NC(=S)NC(=O)c2ccccc2)ccc1-c1cc2ccccc2oc1=O	KKLEB cytotox -61, CF NFkB block 56
Cc1ccc(-n2nc3c(N4CCC(C(=O)NCc5cccc(F)c5)CC4)nnc(C)c3c2C)cc1	none
Cc1ccccc1C(=O)NCCNc1ccc([N+](=O)[O-])cc1	none
NC(=O)CC(NC(=O)Cc1ccc(Br)cc1)c1ccc(NC2CCCCCCC2)c([N+](=O)[O-])c1 (configuration not stated)	none
Cc1ccc(-n2ncc3c(NCCCN4CCOCC4)ncnc32)c(C)c1	none
O=C(CSc1ccccc1)Nc1nnc(-c2ccco2)o1	none
